# From PubChem BioAssay
# ALOX12 inh: blocks human arachidonate 12S-lipoxygenase | P18054 | AID 1671190 | purified 12hLO, xylenol orange hydroperoxide absorbance | 580,000 compounds, 1.1% hits | Potency, µM (highest dose often 108 µM), usual class: inhibitors
# Target sequence (P18054 whole entry, looked up): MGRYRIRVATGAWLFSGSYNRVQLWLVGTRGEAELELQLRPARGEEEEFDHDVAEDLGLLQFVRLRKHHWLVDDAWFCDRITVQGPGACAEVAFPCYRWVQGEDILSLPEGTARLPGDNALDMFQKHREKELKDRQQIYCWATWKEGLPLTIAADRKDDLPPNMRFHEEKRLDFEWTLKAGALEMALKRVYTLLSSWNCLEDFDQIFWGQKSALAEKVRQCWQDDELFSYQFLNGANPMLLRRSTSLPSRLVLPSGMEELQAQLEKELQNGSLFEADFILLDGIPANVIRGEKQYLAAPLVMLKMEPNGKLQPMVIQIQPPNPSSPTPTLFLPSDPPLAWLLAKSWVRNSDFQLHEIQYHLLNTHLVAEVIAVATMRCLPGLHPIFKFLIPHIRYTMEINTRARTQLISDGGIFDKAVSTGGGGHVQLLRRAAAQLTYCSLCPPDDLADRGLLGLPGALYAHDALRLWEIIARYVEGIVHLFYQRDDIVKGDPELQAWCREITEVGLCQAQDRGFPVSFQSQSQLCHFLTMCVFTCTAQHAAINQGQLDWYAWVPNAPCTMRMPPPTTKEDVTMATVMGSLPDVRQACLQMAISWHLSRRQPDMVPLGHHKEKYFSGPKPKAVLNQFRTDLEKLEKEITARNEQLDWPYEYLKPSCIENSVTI
#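 Hydroperoxide product was detected by ferrous iron/xylenol orange as the 573 to 405 nm absorbance ratio. Arachidonic acid at 40 uM (final) was turned over for 30 min at room temperature by 150 nM human 12hLO, pH 7.0 Hepes buffer, after 15 min compound preincubation.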
# S-ASM inh: inhibitors of human secretory acid sphingomyelinase | P17405 | placental ASM, HMU-PC fluorogenic substrate, 60 min | Potency, µM (top dose mostly 57.5 µM), hits mostly inhibitors | 340,000 compounds, 0.006% hits | AID 504937
#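 Fluorescence read-out (Ex 386 nm, Em 447 nm) after stopping the reaction at pH 10. Enzyme: ASM from human placenta; substrate HMU-PC0, 9 uM final; 60 min, 37 °C. Compound preincubation 10 min, ambient temperature.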
# Vif-A3F inh: inhibitors of Vif-A3F interaction. HeLa A3F-eYFP + Vif (tagged APOBEC3F with the HIV-1 protein that degrades it), YFP fluorescence increase. Potency, µM (highest dose often 46.1 µM). 390,000 compounds, 0.2% hits; also: nearly all actives have a fitted effect of over 65% in size
#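 HeLa cells stably expressing A3F-eYFP plus Vif, plated and incubated overnight at 37 deg C, then exposed to compounds overnight at 37 deg C. Blocked degradation read as raised yellow fluorescence (Ex 488/Em 500-530).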
# Vif-APOBEC3G blk: inhibitors of Vif-APOBEC3G interaction; 410,000 compounds, 0.076% hits; AID 602310; HeLa A3G-eYFP + Vif (tagged APOBEC3G with the HIV-1 protein that degrades it), YFP fluorescence, overnight; Q9HC16; Potency, µM (titrated, usually from 46.1 µM), most hits filed as inhibitors; also: nearly all actives have a fitted effect of over 60% in size
#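 Read-out is eYFP fluorescence (Ex 488/Em 500-530) from Vif-expressing HeLa A3G-eYFP cells; more signal means A3G escaped Vif-mediated degradation. Cells plated overnight, compound pinned in, incubated overnight at 37 deg C.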
# PTAP TSG101 blk: blocks PTAP/TSG101 interaction to inhibit HIV-1 budding; Fluorescence polarization, FITC-PTAP peptide / Tsg101 binding; Potency, µM (top dose mostly 115 µM), actives largely listed as inhibitors; 340,000 tested, under 10 active; AID 493005; active = well fitted inhibition curve with a large enough effect in the main read-out, with a control signal flat, not every such curve was filed as active; inconclusive = small, poorly fitted or top-dose-only effect, or effect the other way, or a change in a side signal; inactive = no such curve, though single readings can be large or run the other way
#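 Steps: Tsg101 binding domain dispensed (10 uM final), compounds pinned in DMSO, FITC-labeled PTAP-motif peptide added (50 nM final); after 20 min binding at room temperature, polarization measured.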
# pAkt inh: inhibitors of Akt phosphorylation; Neuro2A IGF-stimulated pAkt S473 HTRF, 20 min; stronger effect = lower value; activity change, % for hits at 50 µM; 360,000 compounds, 0.32% hits; in the data active = activity change below about -80%; inconclusive = mostly about -51% to -80%
#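 Neuro2A cells in DMEM with 0.5% FBS, overnight at 37 deg C, given compound at single 50 µM final, then IGF (6 nM final) for 20 min at 37 deg C. Lysed; phospho-Akt Ser473 by HTRF after 24 h, 665/615 ratio.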
# A number is an active result; i = inactive; ? = inconclusive; nt = no result shown; ! = not active in a repeat. A selection: hits, their analogues and other compounds. The true share with any hit is near 1.4%. Unless noted, calls follow the shape of the dose curve; as a rule, active = well fitted curve in the direction sought with a large enough effect; inconclusive = small, poorly fitted or top-dose-only effect, or another doubt; inactive = no such curve, though single readings can be large; an effect the other way counts as inactive or inconclusive.
SMILES,ALOX12 inh,S-ASM inh,Vif-A3F inh,Vif-APOBEC3G blk,PTAP TSG101 blk,pAkt inh
CC(C)c1ccc(S(=O)(=O)N2CCN(C(=O)C3CC(=O)Nc4cc(F)ccc43)CC2)cc1 (stereo unspecified),i,nt,nt,nt,nt,nt
S=c1[nH]nc(-c2ccc(Cl)cc2)n1/N=C/c1ccco1,?,i,i,i,i,i
COc1ccc(Nc2nc3ccccc3nc2NS(=O)(=O)c2ccccc2)c(OC)c1,i,nt,nt,nt,nt,nt
Cc1c(Br)cc(C(=O)O)cc1Br,i,nt,nt,nt,nt,nt
Cc1cc(C)c(OCC(=O)OCCNC(=O)c2cccnc2)c(C)c1,?,i,i,i,i,i
O=C1CCC2(CC1)NC(=O)N(c1ccccc1)N2,?,i,i,i,i,i
Cn1ncc(S(=O)(=O)Cc2ccccc2)c(Cl)c1=O,14.1µM,i,i,i,i,i
CC(=O)c1cn(CC(=O)Nc2c(C)cccc2C)c2ccccc12,i,i,i,i,i,i
C[N+](C)(C)c1ccc(/C=N/N=C/c2ccccc2)cc1,11µM,nt,nt,nt,nt,nt
Cc1nc2cc(N3CCCCC3)c(NC(=O)c3cccnc3)cc2c(=O)n1Cc1ccccc1,i,i,i,i,i,i
COc1ccc(CNC(=O)C[C@@H]2CCNC[C@@H]2Cc2cc(-c3ccc(C(C)(C)C)cc3)on2)cc1,18µM,nt,nt,nt,nt,nt
Cc1c(NC(=O)NCc2ccccc2)cccc1C(N)=O,i,nt,nt,nt,nt,nt
O[C@@H]1C[C@@H](c2nc(Cc3ccc(F)cc3Cl)no2)N(Cc2ccco2)C1,25µM,nt,nt,nt,nt,nt
Cn1cccc1/C=N/N1CCN(Cc2ccccc2)CC1,?,i,i,i,i,i
Cn1nnnc1SCc1nc2scc(-c3ccc(Cl)cc3)c2c(=O)[nH]1,?,i,22µM,i,i,i
Cc1cccc2sc(NNC(=O)c3cc(=O)c4ccccc4o3)nc12,32µM,i,i,?,i,i
CCCc1cc(=O)oc2cc(OCC(=O)NCc3ccncc3)c(Cl)cc12,i,nt,nt,nt,nt,nt
CN(CC(=O)Nc1cccc(F)c1)C(=O)c1cc(-c2ccco2)nc2ccccc12,40µM,nt,?,i,i,i
CC(C)(C)NC(=O)C[C@@H]1CCNC[C@@H]1Cc1cc(-c2ccc(C(C)(C)C)cc2)on1,35µM,nt,nt,nt,nt,nt
O=C(NC(=S)N1CCCC1)c1ccc(Cl)cc1Cl,i,i,?,i,i,i
COc1ccc(CN2C(=O)C(n3cccc3)c3ccccc32)cc1 (stereo unspecified),i,nt,nt,nt,nt,nt
CCCCCCC12C(=Cc3cc4c(cc31)OCCO4)c1cc(OC)c(OC)cc1C(CC(=O)O)N2C(=O)OC (stereo unspecified),40µM,nt,nt,nt,nt,nt
O=C1CSC(c2cn(-c3ccccc3)nc2-c2ccccc2)N1Cc1ccco1 (stereo unspecified),45µM,i,i,i,i,i
COc1cc(/C=C2\C(=N)N3N=CSC3=NC2=O)cc(Br)c1OC(=O)c1ccco1,?,i,22.4µM,?,i,i
Cc1c(N/N=C(\C#N)C(=O)c2ccc(Cl)cc2)c(=O)n(-c2ccccc2)n1C,8.91µM,i,?,i,i,i
SMILES,ALOX12 inh,S-ASM inh,Vif-A3F inh,Vif-APOBEC3G blk,PTAP TSG101 blk,pAkt inh
O=C(Nc1ccc(Cc2ccncc2)cc1)Nc1ccc(F)cc1F,i,nt,nt,nt,nt,nt
Fc1ccc(N/N=C/c2ccc(Cl)c(Cl)c2)c(F)c1,35µM,nt,nt,nt,nt,nt
Cc1ccc(C)c(SCC(=O)OCC(=O)c2ccco2)c1,40µM,i,i,i,i,i
CNC(=O)c1ccccc1NC(=O)c1cccc(S(=O)(=O)N2CCC(C)CC2)c1,i,i,i,i,i,i
Cc1cccc(C2CC3(CC(C)(C)NC(=S)N3)Oc3cc(O)ccc32)c1 (stereo unspecified),40µM,i,i,i,i,i
Cc1ccc(/C=N/NC(=O)c2csc3ccccc23)s1,i,nt,nt,nt,nt,nt
CC(O)(c1ccc(F)c(F)c1)c1nc(/C=C/c2ccc(C(F)(F)F)cc2)cs1 (stereo unspecified),35.5µM,nt,nt,i,nt,i
O=C(O)C(=O)/C(=C/c1ccsc1)c1ccc2ccccc2n1,8.9µM,nt,nt,nt,nt,nt
Cc1cc(C)cc(C(=O)NC(=S)Nc2ccc(Cc3ccncc3)cc2)c1,45µM,i,i,i,i,i
CCCOc1ccc(C(=O)N2CCC(c3nc4ccccc4o3)CC2)cc1,i,nt,nt,nt,nt,nt
O=C(O)c1ccc2ncsc2c1,44.7µM,i,i,i,i,i
CC1CCC(=NNC(=O)c2cc(-c3ccc(Cl)cc3)nc3ccccc23)CC1 (stereo unspecified),i,nt,nt,nt,nt,nt
COc1ccc2c(c1)C(n1ccc3ccccc31)C(=O)N2Cc1ccc(C(C)C)cc1 (stereo unspecified),14µM,nt,nt,nt,nt,nt
Cc1ccc(-c2nnc3ccc(SC(C)C(=O)O)nn23)cc1 (stereo unspecified),32µM,i,i,i,i,i
Nc1nc(CN2CCN(C(=O)c3ccccc3Cl)CC2)nc2ccccc12,i,nt,nt,nt,nt,nt
COCCNC(=O)c1cc(-c2ccccc2)nc2ccc(C)cc12,i,nt,nt,nt,nt,nt
COc1ccc2c(c1)CCCN2C(=O)c1cc2cc(Cl)ccc2nc1C,44.7µM,nt,nt,nt,nt,nt
c1ccc2sc(N3CCN(Cc4ccc5c(c4)OCO5)CC3)nc2c1,i,nt,nt,nt,nt,nt
CN(Cc1ccccc1)Cc1c(O)ccc2ccccc12,0.794µM,i,i,i,i,i
CCn1nc(C(=O)Nc2nc3c(s2)CC(C)CC3)c2ccccc2c1=O (stereo unspecified),i,nt,nt,nt,nt,nt
O=C(Nc1cccc(F)c1)c1ccc2c(c1)OCO2,i,i,i,i,i,i
Cc1ccc(C)c(C(=O)CC2(O)C(=O)Nc3ccccc32)c1 (stereo unspecified),i,i,i,i,i,i
CCOc1ccc2oc(C(=O)N3CCN(CC(=O)Nc4ccc(F)cc4)CC3)c(C)c2c1,i,nt,nt,nt,nt,nt
Cc1ccsc1C(=O)N(CC#N)C1CC1,i,nt,nt,nt,nt,nt
O=C(c1cc2ccccc2o1)N1CCN(Cc2nc3ccccc3s2)CC1,17.8µM,nt,i,i,nt,i
